Screens as filed in PubChem.
PTAP TSG101 blk = blocks PTAP/TSG101 interaction to inhibit HIV-1 budding; Fluorescence polarization, FITC-PTAP peptide / Tsg101 binding; Potency, µM (titrated, usually from 115 µM), for inactives: at the highest dose activity change, negative = inhibition, most hits filed as inhibitors; Q99816; 340,000 tested, under 10 active; active = well fitted inhibition curve with a large enough effect in the main read-out, with a control signal flat, not every such curve was filed as active; inconclusive = small, poorly fitted or top-dose-only effect, or effect the other way, or a change in a side signal; inactive = no such curve, though single readings can be large or run the other way; note: % of control where 0% means no effect
Target sequence (Q99816 whole entry, looked up): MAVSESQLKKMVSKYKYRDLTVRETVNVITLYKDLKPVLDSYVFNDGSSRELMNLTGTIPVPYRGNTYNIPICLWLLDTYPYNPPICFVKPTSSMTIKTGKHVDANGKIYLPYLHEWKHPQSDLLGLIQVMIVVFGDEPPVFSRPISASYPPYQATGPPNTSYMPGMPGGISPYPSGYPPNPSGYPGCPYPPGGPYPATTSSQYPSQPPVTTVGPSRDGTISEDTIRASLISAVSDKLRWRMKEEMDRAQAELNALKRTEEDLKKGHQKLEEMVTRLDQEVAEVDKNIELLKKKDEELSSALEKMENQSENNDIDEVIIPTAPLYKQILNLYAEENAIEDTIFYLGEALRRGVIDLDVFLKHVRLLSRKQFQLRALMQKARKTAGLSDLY
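Fluorescence polarization binding of Tsg101 binding domain (10 uM final) to FITC-labeled PTAP peptide (50 nM final) in HEPES pH 7.5 buffer with NaCl, Tween 20, EDTA, TCEP. Compounds added before peptide; binding 20 min at RT.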
Rango complex inh = inhibitors of Rango-importin beta complex formation. Rango CFP/YFP FRET sensor + importin beta, 45 min. Potency, µM (series often up to 92.2 µM), inactives show at the highest dose inhibition of complex formation. 340,000 tested, 0.031% active. AID 540263;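 note: 0% = DMSO wells and 100% = buffer wells lacking importin beta; nearly all actives have a fitted effect of over 15% in size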
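Inhibition scored from the CFP 486 nm/YFP 530 nm FRET ratio 45 min after adding 0.125 microM importin beta to 50 nM Rango biosensor preincubated 5 min with compound (room temperature, PBS with DTT, Tween-20, BSA). No-importin wells as positive control.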
Rango release inh = inhibition of RanGTP-driven Rango-importin beta dissociation; 340,000 tested, 0.071% active; Biochemical FRET Rango-importin beta, RanGTP-induced dissociation; AID 540253; O95149+P62826; Potency, µM (titrated, usually from 46.1 µM), without a hit: top-dose activity change, negative = inhibition; note: % of control where 0% means no effect; nearly all actives have a fitted effect of over 45% in size
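Rango (0.1 uM)–importin beta (0.25 uM) complex; RanGTP-RCC1 trigger; 45 min RT; CFP/YFP FRET read.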
TDP1 block = TDP1 (human) enzyme inhibition. recombinant TDP1, AlphaScreen DNA substrate cleavage. Potency, µM (top dose mostly 130 µM), without a hit: at the highest dose activity change, negative = inhibition, usual class: inhibitors. 350,000 tested, 0.28% active. AID 485290; active = well fitted curve in the direction sought with a large enough effect; inconclusive = small, poorly fitted or top-dose-only effect, or another doubt; inactive = no such curve, though single readings can be large; an effect the other way counts as inactive or inconclusive; note: % is set by controls: 0 for no effect and ±100 for the full control effect; nearly all actives have a fitted effect of over 40% in size
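Steps: enzyme plus compound, 15 min RT; add biotin/phosphotyrosine-FITC oligonucleotide (15 nM final), react 5 min; add donor/acceptor beads (10 ug/ml final), 10 min; read AlphaScreen. Tdp1 at 1 nM final.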
ALOX12 inh = blocks human arachidonate 12S-lipoxygenase. Potency, µM (doses to about 108 µM), inactives show top-dose activity change, negative = inhibition, hits mostly inhibitors. 580,000 tested, 1.1% active. P18054. purified 12hLO, xylenol orange hydroperoxide absorbance; active = well fitted curve in the direction sought with a large enough effect; inconclusive = small, poorly fitted or top-dose-only effect, or another doubt; inactive = no such curve, though single readings can be large; an effect the other way counts as inactive or inconclusive; note: % is set by controls: 0 for no effect and ±100 for the full control effect
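Purified human 12hLO at 150 nM in 25 mM Hepes, 0.01% Triton X-100, pH 7.0, preincubated 15 min at room temperature with compound. Reaction started with 40 uM arachidonic acid, 30 min at room temperature. Hydroperoxide measured by Fe-xylenol orange, 573/405 nm absorbance ratio.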
ClpP mod = qHTS Assay for Activators of ClpP. 340,000 tested, 1.9% active. Potency, µM (doses to about 57.5 µM), for the others: at the top dose activity change, negative = active. purified B. subtilis ClpP, FRET peptide cleavage, 20 min. AID 651965, 2013; active = well fitted falling curve with a large enough effect; inconclusive = small, poorly fitted or top-dose-only effect; inactive = no such curve, though single readings can be large or run the other way; note: the source files actives as falling curves though it sought activators and does not explain the sign; nearly all actives have a fitted effect of over 65% in size
Target sequence (P80244 whole entry, looked up): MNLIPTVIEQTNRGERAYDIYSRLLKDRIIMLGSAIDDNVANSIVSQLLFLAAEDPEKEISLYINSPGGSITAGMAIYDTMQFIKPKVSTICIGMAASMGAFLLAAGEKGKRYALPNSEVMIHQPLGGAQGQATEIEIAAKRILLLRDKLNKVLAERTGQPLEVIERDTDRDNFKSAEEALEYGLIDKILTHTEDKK
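Purified B. subtilis ClpP, 10 microg/mL final in Tris/HCl pH8 with KCl, BSA, glycerol and Tween-20, cleaved an Abz/nitrotyrosine-quenched decapeptide. Fluorescence (ex 320, em 430) was read at 0 and 20 min at room temperature. Delta was normalized to 5.8 microM ADEP and DMSO/no-enzyme controls.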
The depositor's hits bear a star; u = inconclusive; x = not tested or not shown; [ ] = remark or other dose. Sampled rows, rich in hits. Any-hit rate of the full collection: about 2.4%. Unless noted, calls come from the whole dose curve. Potency is the fitted concentration of half-maximal effect.

SMILES	PTAP TSG101 blk	Rango complex inh	Rango release inh	TDP1 block	ALOX12 inh	ClpP mod
CCSc1sc(CC)cc1C(C)=O	x	x	x	x	-48%	x
Cn1c(=N)c(S(=O)(=O)c2ccccc2)cc2c(=O)n3ccccc3nc21	-3%	u	u	0%	0%	7.9µM*
Oc1c(CN2CCCCC2)cc(Br)c2cccnc12	-12%	2%	-13%	9%	5.6µM*	1%
CN1/C(=C/c2cccc[n+]2C)Sc2ccccc21	1%	u	12µM*	x	0%	1%
Nc1ccc(N2CCOCC2)c2nonc12	-5%	0%	-2%	3%	40µM*	1%
COCC(=O)NCCNc1nc2ccc(C)cc2cc1C	-1%	-1%	-16%	-2%	-23%	28µM*
CNc1nc(-c2ccoc2)nc2ccccc12	x	x	x	x	35µM*	x
Cn1cnc(S(=O)(=O)N2CCCC(c3nc(-c4cnccn4)no3)CCNC(=O)CC2)c1 (stereo not drawn)	x	x	x	x	10%	x
CC(=O)NC1(C)CCN(Cc2cccc(-c3ccccc3)c2)C1 (stereo not drawn)	x	x	x	x	-17%[176 µM]	x
O=C(NC1(c2ccccc2)CCC1)c1cc(=O)[nH]c2ccccc12	x	x	x	x	11µM*	x
Cc1ccc(NC(=O)NCCSc2ccc(C)cc2)cc1	1%	-6%	11%	-3%	-3%	1%
O=C(Nc1nnc(CSCc2ccc(F)cc2)s1)c1cccc([N+](=O)[O-])c1	-3%	-1%	25%	5%	4%	-2%
Cc1ccc(NC(=O)N[C@H]2C[C@@](O)(C(=O)N[C@@H](Cc3ccc(O)cc3)C(N)=O)C[C@@H](O)[C@@H]2O)cc1	x	x	x	x	10%	x
Cc1ccc(CC(=O)N2CCC(Cc3nc(C(C)C)no3)CC2)cc1	x	x	x	x	-1%	x
CCC(=O)Nc1cccc(NC(=S)NC(=O)c2cccc(C)c2)c1	1%	0%	15%	3%	35µM*	1%
CC(=O)N1CCN(C(=O)c2ccc(NS(=O)(=O)c3ccc(Cl)c(Cl)c3)cc2)CC1	-1%	u	-13%	x	u	14µM*
COc1cccc(C2NC(=S)N(Cc3ccc(F)cc3)C(C)=C2C(C)=O)c1 (stereo not drawn)	x	x	x	x	45µM*	x
CCOc1ccccc1C(=O)NC(C(=O)OCc1ccccc1C)C(C)C (stereo not drawn)	x	x	x	x	0%	x
Cc1ccc(/C=C2/C(=O)c3ccc(C(=O)O)cc3C2=O)o1	-6%	u	11%	3.5µM*	u	-2%
CCN(CC)c1ccc(/C=N/NS(=O)(=O)c2ccc(Cl)cc2)cc1	x	x	x	x	32µM*	x
Cc1cc(C)n(-c2nc3ccccc3nc2N2CCNCC2)n1	x	x	x	x	5%	x
CCN(CC(=O)NCc1cccs1)C(=O)C1CC(=O)N(c2cc(C)ccc2OC)C1 (stereo not drawn)	x	x	x	x	38%	x
N#Cc1nc(-c2ccc(OCc3ccc(Cl)cc3)cc2)oc1N1CCCCC1	x	x	x	6%	x	4%
COc1ccc(NS(=O)(=O)CC(C)C)c(OC)c1	0%	4%	1%	3%	-29%	-2%
CNC(=O)COC(=O)/C=C/c1ccco1	0%	-4%	0%	-2%	11%	-6%
COc1ccccc1C(=O)N1CCC(C(NC(=O)c2ccc(C)cc2)C(=O)N2CCCCC2)CC1 (stereo not drawn)	x	x	x	x	37%	x
CCOC(=O)NC(=O)/C(C#N)=N\Nc1ccc(Cl)cc1	-1%	2%	u	8%	u	-1%
CCN(CC)C(=O)C1=C(C)N(Cc2ccc(OC)cc2)C(=O)C(CC(=O)NCCN2CCOCC2)C1 (stereo not drawn)	x	x	x	x	16µM*	0%
COc1cccc(C2CC(=O)N3CN(c4ccccc4F)CSC3=C2C#N)c1 (stereo not drawn)	1%	u	u	7%	8.9µM*	1%
O=C(COC(=O)c1cc2c(s1)CCC2)NC(=O)NC1CCCCC1	x	x	x	x	-44%	x
